# Screening data: PubChem BioAssay, Columbia University Molecular Screening Center
# The sample as a whole holds a higher share of hits than the screen did.
# VCAM1 pot – potentiators of TNFa-induced VCAM1 expression, primary screen, imaging, HUVEC, TNFa stimulus, immunofluorescence | HUVEC TNFa-stimulated VCAM-1 immunofluorescence, high-content imaging; scaled per plate to unstimulated/TNFa-only wells | activation, % at 2 µM | 0.19% of 93,000 active;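 active = activation above the screen mean plus 3 SD, with well images confirming the hit on visual review, cut at about 28% in these data, passing the limit was not always enough; inconclusive = activation above that limit but images do not confirm it; inactive = activation not above that limit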;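 also: signal is the number of cytoplasmic VCAM-1 stained grains per positive cell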
# VCAM1 pot confirm – potentiators of TNFa-induced VCAM1 expression, confirmation, imaging, HUVEC, triplicate retest. shares compounds with VCAM1 pot. HUVEC TNFa-stimulated VCAM-1 immunofluorescence imaging. activation, % at 2 µM. 230 tested, under 10 active;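 active = activation above 30% in triplicate retests at 2 µM, then confirmed by visual review of the well images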;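 also: scaled per plate between unstimulated and TNFa-stimulated DMSO control wells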
# * hit, by the source's call; ? = inconclusive.
SMILES,VCAM1 pot,others
COc1cccc(CNn2cnnc2)c1OCc1ccccc1F,-4,
COc1ccccc1/C=N/Nc1nccnc1Cl,-17,
COc1ccc(OC)c(C(c2nnnn2C2CCCC2)N2CCN(c3ccc(F)cc3)CC2)c1 (stereo unspecified),-5,
CCN(CC)c1ccc(NC(=O)c2ccc(Br)o2)c(C)c1,8,
Cc1nc2ccc(F)cc2cc1C(=O)NCC1CCCO1 (stereo unspecified),-12,
Cc1ccc(C)n1NC(=O)c1ccccc1O,-8,
CCn1nccc1C(=O)Nc1nccs1,?,VCAM1 pot confirm=-13
C#CCOC(=O)c1ccccc1C(=O)O,4,
CC(C)(C)c1ccc(C(=O)CCCSC2=C(C#N)C(c3ccco3)C3=C(CCCC3=O)N2)cc1 (stereo unspecified),6,
CCC(=O)Nc1nnc(CSCc2ccccc2)s1,3,
C/C(N)=C(/C#N)C(=O)COC(=O)c1cc(C)n(-c2ccc(F)cc2)c1C,8,
Cc1nc(N2CCN(C(=O)c3ccc(Cl)cc3)CC2)c(C#N)c2c1COC(C)(C)C2,50*,VCAM1 pot confirm=-16
CCn1c(-c2cccs2)nc2ccccc21,-5,
COc1ccc2c(c1OC)C(=O)OC2CC(=O)c1ccc2c(c1)OCO2 (stereo unspecified),-8,
COCCCn1c(-c2ccccc2)nc2ccccc2c1=O,31*,VCAM1 pot confirm=-2
c1ccc(COc2ccc(OCCCCN3CCCCC3)cc2)cc1,38*,VCAM1 pot confirm=-13
CCOC(=O)Cc1nn(CCc2ccccn2)c(=O)c2ccccc12,-10,
CCOc1ccc(N2C(=O)CSC2c2ccncc2)cc1 (stereo unspecified),-91,
O=C(NCc1ccco1)c1sc2cc(F)ccc2c1Cl,44*,VCAM1 pot confirm=-10
COCCCNC(=O)CSC1=Nc2ccccc2C2=NC(Cc3c[nH]c4ccccc34)C(=O)N12 (stereo unspecified),4,
O=C(CN1CCOCC1)Nc1ccc(OCc2ccccc2)cc1,0,
O=S(=O)(NCc1ccco1)c1ccc2c(c1)Cc1ccccc1-2,2,
COc1ccccc1NC(=O)Cc1noc(CSc2nnc(C)s2)n1,0,
COc1ccc(Cn2nnnc2C(c2cccnc2)N2CCN(c3ccc(O)cc3)CC2)cc1 (stereo unspecified),-2,
Cc1cc(S(=O)(=O)N(Cc2ccc(F)cc2)CC2CCCO2)ccc1-n1cnnn1 (stereo unspecified),-9,
SMILES,VCAM1 pot,others
CC(=O)Oc1oc(-c2ccccc2)nc1/C=N/c1ccccn1,89*,VCAM1 pot confirm=-4
Cc1oc(-c2ccc(Cl)cc2)nc1CN1CCC(C(=O)N2CCc3ccccc3C2)CC1,-4,
N#Cc1ccc(N2CCN(c3ccc(F)cc3)CC2)cc1,24,
Cc1cccc(C(=O)Oc2ccccc2C2C[C@]3(C)CC(=O)NC3N2C(=O)c2cccc(C)c2)c1 (stereo partly specified),-100,
CC(CC(=O)Nc1cc([N+](=O)[O-])ccc1Cl)c1ccccc1 (stereo unspecified),53*,VCAM1 pot confirm=-21
Cc1ncoc1C(=O)Nc1ccc2c(c1)OCCO2,81*,VCAM1 pot confirm=-10
CCCNC(=O)CCC(NS(=O)(=O)c1ccc(C)cc1)C(=O)NCCC (stereo unspecified),73*,VCAM1 pot confirm=-14
CCOC(=O)c1ccc(NC(=O)Cn2nnc(-c3ccccc3)n2)cc1,-88,
Cc1ccc(S(=O)(=O)NC(=O)NCc2ccc(Cl)cc2)cc1,-17,
O=C(OCc1cn(-c2ccc(Cl)c(Cl)c2)nn1)c1ccccc1,21,
COc1ccc(OC)c(-n2c(-c3cccc(O)c3)n[nH]c2=S)c1,-7,
Nc1nnc(SCC(=O)NCc2ccc3c(c2)OCO3)s1,-93,
CC(c1ccccc1)n1cc(C(=O)NCC2COc3ccccc3O2)nn1 (stereo unspecified),7,
O=C(c1ccccc1)c1cccn1CC(=O)N1CCN(C2CCCCC2)CC1,9,
CC(C(=O)N1CCOCC1)(c1ccccc1)c1ccccc1,-4,
C=CCn1c(=O)c2ccccc2n2c(SCC(=O)c3ccccc3)nnc12,-7,
O=C(c1ccco1)N(CCC(c1ccccc1)c1ccco1)Cc1ccco1 (stereo unspecified),-17,
CC(C)(C)C(=O)Nc1ccccc1N1CCN(C(=O)c2ccc(Cl)cc2)CC1,-6,
COc1cccc(C2CC(=O)Nc3cc(OC)c(OC)c(OC)c32)c1OC (stereo unspecified),-18,
CC(=O)Oc1ccc2cc(-c3nc4ccccc4n3C)c(=O)oc2c1,48*,VCAM1 pot confirm=-15
COC(=O)c1nc(C(=O)OC)c(C(=O)OC)nc1C(=O)OC,-2,
CCCCC(=O)OCc1cn(-c2ccc(Cl)cc2)nn1,40,
COc1ccc(O)c(C(=O)CC(=O)c2ccccc2)c1,-3,
Cc1ccc2nc(SCC(=O)Nc3ccc4c(c3)OCCO4)[nH]c2c1,-10,
COc1ccc(C(C)(C)C)cc1S(=O)(=O)N1CCN(C)CC1,-93,
Cn1nc(C(=O)OCC(=O)N2CCc3ccccc32)c2ccccc2c1=O,-77,
